Laboratory results reported in PubChem BioAssay (NCI).
Where “and” joins values, the source holds several entries; their conditions need not be identical. Equal values may be shown once. This is part of a sample that, as a whole, favours compounds with a hit. Of some 79,000 tested, about 15% had one in any assay. Some structures have more than one record in an assay (separate samples or runs), and their calls can disagree. Calls of active or inactive are those of the source. Cut-off read from the data, not from the text of the source: active = growth inhibition above about 70%; inactive = the rest.

Tests used:
[1] = NCI Yeast Anticancer Drug Screen. Data for the rad50 strain (AID 155);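 note: 0% = growth of vehicle-only cultures of the same strain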; conditions: S. cerevisiae rad50 strain growth inhibition, stronger effect = higher value
Method in brief: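 Inhibition values express reduced yeast growth in compound-treated cultures relative to vehicle-treated controls.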

[2] = NCI Yeast Anticancer Drug Screen. Data for the mec2-1 strain (AID 157); conditions: S. cerevisiae mec2-1 strain, stronger effect = higher value
Method in brief: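 Readout is yeast growth inhibition, normalised to vehicle-treated controls, in the mec2-1 strain exposed to compound.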

[3] = NCI Yeast Anticancer Drug Screen. Data for the sgs1 mgt1 strain (AID 161);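 note: 0% = growth of cultures given vehicle only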; conditions: S. cerevisiae sgs1 mgt1 strain, stronger effect = higher value
Method in brief: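 This yeast growth screen uses a strain with defined DNA-repair lesions; compound-treated growth is compared with vehicle-treated growth.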

[4] = NCI Yeast Anticancer Drug Screen. Data for the cln2 rad14 strain (AID 165);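 note: 0% = growth equal to vehicle treated cultures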; conditions: S. cerevisiae cln2 rad14 strain, stronger effect = higher value
Method in brief: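 Relative to vehicle controls, growth inhibition of compound-treated cln2 rad14 yeast was recorded.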

[5] = NCI Yeast Anticancer Drug Screen. Data for the bub3 strain (AID 167); conditions: S. cerevisiae bub3 mutant strain, stronger effect = higher value
Method in brief: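 Steps: expose the mutant yeast strain to compound; grow alongside vehicle-treated cultures; measure growth; express inhibition against the vehicle cultures.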

[6] = NCI Yeast Anticancer Drug Screen. Data for the mlh1 rad18 strain (AID 175); conditions: S. cerevisiae mlh1 rad18 strain growth inhibition, stronger effect = higher value
Method in brief: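 Test agents were incubated with a yeast strain of defined genotype (DNA damage repair defect). Inhibition of growth was derived by comparison with vehicle-exposed cultures.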

[7] = at 5.0 µM (retest, dose inferred, filed as 0.5)
[8] = at 50.0 µM (retest, dose inferred, filed as 5.0)

Row | Compound | growth inhibition [1, 7] | growth inhibition [1, 8] | growth inhibition ([1]; at 50.0 µM) | growth inhibition [2, 7] | growth inhibition [2, 8] | growth inhibition ([2]; at 50.0 µM) | growth inhibition [3, 7] | growth inhibition [3, 8] | growth inhibition ([3]; at 50.0 µM) | growth inhibition [4, 7] | growth inhibition [4, 8] | growth inhibition ([4]; at 50.0 µM) | growth inhibition [5, 7] | growth inhibition [5, 8] | growth inhibition ([5]; at 50.0 µM) | growth inhibition [6, 7] | growth inhibition [6, 8] | growth inhibition ([6]; at 50.0 µM)
1 | CC1=CC(C)=Nc2ccc(Cl)cc2N1 | -2% (inactive) | 9% (inactive) | -1.1% (inactive) and 52% (inactive) | 2% (inactive) | 2% (inactive) | 11.4% (inactive) and 2.6% (inactive) | -4% (inactive) | -1% (inactive) | -5.1% (inactive) and 41% (inactive) | 1% (inactive) | 7% (inactive) | -15.9% (inactive) and -11.8% (inactive) | -2% (inactive) | -7% (inactive) | -2.9% (inactive) and 21.6% (inactive) | -2% (inactive) | 7% (inactive) | 9.35% (inactive) and 75.1% (active)
2 | O=C(O)c1c2ccccc2nc2[nH]c(=O)[nH]c(=O)c12 | -1% (inactive) | -3% (inactive) | 3.3% (inactive) and 23.4% (inactive) | -2% (inactive) | -2% (inactive) | -5.05% (inactive) and 33.4% (inactive) | -6% (inactive) | -3% (inactive) | -4.45% (inactive) and 24.3% (inactive) | 0% (inactive) | 6% (inactive) | 62.9% (inactive) and -0.85% (inactive) | -1% (inactive) | -5% (inactive) | 7.1% (inactive) and 34% (inactive) | 0% (inactive) | -4% (inactive) | -1.9% (inactive) and 15.7% (inactive)
3 | Nc1ccc(N=Nc2ccccc2)c(N)n1 | -166% (inactive) | -14% (inactive) | 38.1% (inactive) and 16.4% (inactive) | -54% (inactive) | -20% (inactive) | 30.4% (inactive) and 10.7% (inactive) | -73% (inactive) | 4% (inactive) | 28.6% (inactive) and 5.05% (inactive) | -72% (inactive) | 10% (inactive) | 9.05% (inactive) and 19.2% (inactive) | -71% (inactive) | -26% (inactive) | 27.2% (inactive) and 3.75% (inactive) | -130% (inactive) | -25% (inactive) | 57.1% (inactive) and 7.85% (inactive)
4 | CCCCCCCCCCCCc1ccc(S(=O)(=O)O)cc1.[Cu+2] | -6% (inactive) | 88% (active) | 90.3% (active) | 14% (inactive) | 70% (active) | 64.9% (inactive) | 6% (inactive) | 97% (active) | 41.2% (inactive) | 2% (inactive) | 81% (active) | 17.3% (inactive) | -9% (inactive) | 82% (active) | 43.8% (inactive) | 15% (inactive) | 93% (active) | 66% (inactive)
5 | O=C(O)COc1ccc(OCC(=O)O)cc1 | 3% (inactive) | 42% (inactive) | -11.4% (inactive) and 55.8% (inactive) | -3% (inactive) | -2% (inactive) | -5.05% (inactive) and -20.9% (inactive) | -1% (inactive) | 1% (inactive) | -11.5% (inactive) | 1% (inactive) | -5% (inactive) | -68.3% (inactive) | 1% (inactive) | 4% (inactive) | -4.55% (inactive) | -3% (inactive) | 1% (inactive) | 0.9% (inactive) and 18.2% (inactive)
6 | O=C1C=CC(=O)N1c1ccc(N=Nc2ccccc2)cc1 | 97% (active) | 99% (active) | 86.2% (active) and 7.45% (inactive) | 99% (active) | 99% (active) | 86.2% (active) and -13.1% (inactive) | 99% (active) | 91% (active) | 89.7% (active) and 21.8% (inactive) | 98% (active) | 92% (active) | 87.2% (active) and 20.6% (inactive) | 99% (active) | 91% (active) | 87% (active) and 5.75% (inactive) | 98% (active) | 99% (active) | 85.5% (active) and 5.9% (inactive)
7 | CC1(C)CC(=O)C2=C(C1)OC1=C(CC(C)(C)CC1=O)C2c1ccccc1Cl (configuration not stated) | 19% (inactive) | 16% (inactive) | -5.65% (inactive) | 12% (inactive) | 13% (inactive) | -7.45% (inactive) | 8% (inactive) | 10% (inactive) | -1.9% (inactive) | 37% (inactive) | 33% (inactive) | 5.45% (inactive) | -11% (inactive) | -10% (inactive) | 13.2% (inactive) | 17% (inactive) | 17% (inactive) | -15.2% (inactive)
8 | O=C(NNc1ccnc2cc(Cl)ccc12)/C(=C/c1ccc2c(c1)OCO2)NC(=O)c1ccccc1 | 12% (inactive) | 71% (active) | 90.7% (active) | -18% (inactive) | 46% (inactive) | 77.3% (active) | -4% (inactive) | 47% (inactive) | 86.8% (active) | 2% (inactive) | 64% (inactive) | 79.7% (active) | -9% (inactive) | 83% (active) | 58.9% (inactive) | -2% (inactive) | 71% (active) | 93.1% (active)
9 | O=C1C(=Cc2ccc(O)cc2)N=C(c2ccccc2)N1n1c(-c2ccccc2)nc2ccccc2c1=O | 2% (inactive) | 39% (inactive) | 71% (active) | -2% (inactive) | 23% (inactive) | 38.9% (inactive) | 9% (inactive) | 29% (inactive) | 73.2% (active) | 18% (inactive) | 40% (inactive) | 44.9% (inactive) | 12% (inactive) | 57% (inactive) | 89.4% (active) | 12% (inactive) | 64% (inactive) | 91.8% (active)
10 | CC(=O)[O-].[O-]c1c(Cl)cc(Cl)cc1/C=N/Nc1ccccn1.[Zn+2] | 5% (inactive) | 93% (active) | 96.5% (active) | 16% (inactive) | 96% (active) | 87.8% (active) | 4% (inactive) | 96% (active) | 98.1% (active) | -1% (inactive) | 93% (active) | 95.5% (active) | -4% (inactive) | 96% (active) | 37.2% (inactive) | 3% (inactive) | 93% (active) | 97% (active)
11 | Cc1ccc(S(=O)(=O)SC/C=C\CSS(=O)(=O)c2ccc(C)cc2)cc1 | 4% (inactive) and 51% (inactive) | 97% (active) and 95% (active) | 93.3% (active) and 74.7% (active) | 14% (inactive) and -2% (inactive) | 97% (active) | 97% (active) and 5.65% (inactive) | 12% (inactive) and 67% (inactive) | 95% (active) and 97% (active) | 95.8% (active) and 76.7% (active) | 3% (inactive) and 12% (inactive) | 94% (active) | 88.6% (active) and 22.6% (inactive) | 12% (inactive) and 17% (inactive) | 99% (active) and 98% (active) | 96.5% (active) and -3.05% (inactive) | 2% (inactive) and 53% (inactive) | 98% (active) and 95% (active) | 95.9% (active) and 41.2% (inactive)
12 | COc1ccc(NC(=O)C(=O)NO)c(OC)c1 | 19% (inactive) | 94% (active) | 90.8% (active) | -2% (inactive) | 96% (active) | 91.1% (active) | 9% (inactive) | 94% (active) | 91% (active) | -10% (inactive) | 94% (active) | 87.9% (active) | 4% (inactive) | 93% (active) | 91.2% (active) | -28% (inactive) | 95% (active) | 87.9% (active)
13 | C=CCc1c2c(ccc(=O)c1O)-c1c(cc(OC)c(OC)c1OC)CCC2NC(C)=O (configuration not stated) | -3% (inactive) | 94% (active) | 70.3% (active) | 4% (inactive) | 98% (active) | 60.5% (inactive) | -20% (inactive) | 70% (active) | 64.6% (inactive) | -12% (inactive) | 93% (active) | 72% (active) | -13% (inactive) | 97% (active) | 53.3% (inactive) | 8% (inactive) | 97% (active) | 67% (inactive)
14 | Nc1ncnc2c(C3OC(CO)C(O)C3O)scc12 (configuration not stated) | 12% (inactive) | 36% (inactive) | 15.8% (inactive) | 12% (inactive) | 40% (inactive) | 26.4% (inactive) | 7% (inactive) | 42% (inactive) | 39.4% (inactive) | 21% (inactive) | 5% (inactive) | 30.9% (inactive) | -21% (inactive) | 30% (inactive) | 47.6% (inactive) | 14% (inactive) | 63% (inactive) | 39.4% (inactive)
